Screens deposited in PubChem BioAssay by National Center for Advancing Translational Sciences (NCATS).
This is a sample that favours compounds with a hit; in the whole collection about 6.5% have one here.
LASV entry inh: inhibitors of Lassa virus binding or cell entry. Lassa virus pseudotype entry inhibition, cell reporter. Potency, µM (doses to about 37.9 µM), for the others: top-dose activity change, negative = inhibition, hits mostly inhibitors. 1.2% of 300,000 active; calls by dose curve; tested in HEK293 cells; further: potency means the concentration at half of the fitted maximal effect; nearly all actives have a fitted effect of over 50% in size
Marburg entry inh: inhibitors of Marburg virus binding or cell entry | Marburg virus pseudotyped entry inhibition, cell reporter | 1.8% of 300,000 active | Potency, µM (top dose mostly 37.8 µM), for the others: top-dose activity change, negative = inhibition, hits mostly inhibitors; calls by dose curve; tested in HEK293 cells; further: potency means the concentration at half of the fitted maximal effect
HCMV antiviral: inhibitors of human cytomegalovirus | HFF cells, HCMV-luciferase reporter, 72 h; active compounds read low | activity change, negative = inhibition, % at 57.5 µM | 4.5% of 410,000 active; in the data active means activity change below about -60%; inconclusive means no clear call, values can overlap the other calls; inactive means above about -39%
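Cell-based, HFFs, 1000 cells/well, 16 h 37C; cpds in DMSO + HCMV-luc, MOI 1 PFU/cell; 72 h 37C; OneGlo luminescence after 5 min RT; norm. to buffer vs Salinomycin 10uM.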
VACV mCherry inh: inhibitors of vaccinia virus infection (mCherry reporter signal) | Vaccinia virus mCherry reporter infection, fluorescence | AID 720579 | Potency, µM (highest dose often 36.5 µM), for inactives: at the highest dose activity change, negative = inhibition, usual class: inhibitors | 0.63% of 310,000 active; calls by dose curve; tested in A549 cells; further: potency means the concentration at half of the fitted maximal effect; nearly all actives have a fitted effect of over 35% in size
FMDV inh: blocks foot and mouth disease virus. AID 1159524. Potency, µM (highest dose often 57.9 µM), for the others: at the highest dose activity change, negative = inhibition, hits mostly inhibitors. FMDV antiviral cell-based qHTS. 1.2% of 410,000 active; calls by dose curve; tested in HEK293T cells; further: read-out not given here; potency means the concentration at half of the fitted maximal effect; nearly all actives have a fitted effect of over 45% in size
VACV Venus inh: inhibitors of vaccinia virus (Venus reporter) | Vaccinia virus Venus reporter expression, fluorescence | Potency, µM (series often up to 36.5 µM), inactives show top-dose activity change, negative = inhibition, most hits filed as inhibitors | 0.46% of 330,000 active | AID 720580; calls by dose curve; tested in A549 cells; further: potency means the concentration at half of the fitted maximal effect; nearly all actives have a fitted effect of over 30% in size
Active calls of the source: *; ! = repeats disagree; [ ] = remark or other dose. On the % scale 0 is the no-effect control and ±100 the full control effect.

For CCc1nn(CC(=O)NCCCN(Cc2ccccc2)C(C)C)c(=O)c2cc3sccc3n12 the results were LASV entry inh -16%, Marburg entry inh inconclusive, HCMV antiviral -63*, VACV mCherry inh -15%, FMDV inh 6% and VACV Venus inh -9%.
Screening CC1CCC(NC(=O)CN(C)S(=O)(=O)c2cccc3cccnc23)CC1 (stereo not given) returned HCMV antiviral -32 and FMDV inh 4%.
NC(=O)CC(NC(=O)Cc1ccc(Br)cc1)c1ccc(NCCc2ccc(F)cc2)c([N+](=O)[O-])c1 (stereo not given) was read as HCMV antiviral -5, VACV mCherry inh -1%, FMDV inh -19% and VACV Venus inh -9%.
COc1ccc(-c2coc3c(C(=O)NCc4ccco4)cccc23)c(C)c1 was read as HCMV antiviral inconclusive, VACV mCherry inh 0%, FMDV inh 0% and VACV Venus inh -13%.
`CCOc1cc2c(cc1O)C(=NOC)CC1C2CCC2(C)C(O)CCC12` (stereo not given) gave LASV entry inh inconclusive, Marburg entry inh inconclusive, HCMV antiviral -73*, VACV mCherry inh inconclusive, FMDV inh 1% and VACV Venus inh inconclusive.
`Cc1ccc(CSC2=Nc3ccccc3C3=NC(CCC(=O)NCCc4ccccc4)C(=O)N23)cc1` (stereo not given) gave LASV entry inh inconclusive, HCMV antiviral -90*, VACV mCherry inh -22%, FMDV inh inconclusive and VACV Venus inh -16%.
Screening Cc1ccc(NN2C(=O)C=C(c3ccc(Cl)cc3)C2=O)cc1 returned LASV entry inh inconclusive, Marburg entry inh inconclusive, HCMV antiviral 236, VACV mCherry inh inconclusive, FMDV inh 40µM* and VACV Venus inh inconclusive.
Screening COc1ccc(S(=O)(=O)N2CCOC2CNC(=O)C(=O)NCc2ccccn2)cc1OC (stereo not given) returned HCMV antiviral -6, VACV mCherry inh inactive, FMDV inh -7% and VACV Venus inh -12%.
`O=C(O)c1ccccc1N/N=C\c1ccnc2ccccc12` gave LASV entry inh inconclusive, Marburg entry inh 4µM*, HCMV antiviral inconclusive, FMDV inh 10µM* and VACV Venus inh -13%.
O=S(Cc1ccc(Br)cc1)Cc1nnc(SCc2c(Cl)cccc2Cl)n1-c1ccccc1 (stereo not given) was read as LASV entry inh inconclusive, Marburg entry inh inconclusive, HCMV antiviral inconclusive, VACV mCherry inh inconclusive, FMDV inh 28µM* and VACV Venus inh inconclusive.
For COc1ccc(N2CCN(C(=O)CCNS(=O)(=O)c3cccs3)CC2)cc1 the results were LASV entry inh -2%, Marburg entry inh 9%, HCMV antiviral -34, VACV mCherry inh inconclusive and VACV Venus inh 13µM*.
Screening Cc1ccc(C(=O)Nc2ccc(S(=O)(=O)NCc3ccco3)cc2)cc1 returned LASV entry inh 22%, Marburg entry inh -17%, HCMV antiviral 30 and FMDV inh 86%.
CCN(CC)CCN1C(=O)C(O)=C(C(=O)c2cccs2)[C@@H]1c1ccccn1 was read as Marburg entry inh 14%.
O=c1c2cc(NC(=S)NCCN3CCCCCC3)ccc2nc2n1CCCCC2 was read as LASV entry inh inconclusive, Marburg entry inh inconclusive, HCMV antiviral 0, VACV mCherry inh -11%, FMDV inh -22% and VACV Venus inh -3%.
Screening CCn1c(CNC(=O)c2ccco2)nnc1SCC(=O)c1ccccc1 returned HCMV antiviral -62*, VACV mCherry inh -1%, FMDV inh 6% and VACV Venus inh -1%.
For CC(Cc1ccccc1Sc1ccccc1)N(C)C (stereo not given) the results were LASV entry inh inconclusive, Marburg entry inh inconclusive, HCMV antiviral -63*, VACV mCherry inh -11%, FMDV inh -19% and VACV Venus inh -17%.
CN1C2CCC1CC(NC(=O)c1ccc(Cl)cc1)C2 (stereo not given) was read as LASV entry inh inconclusive, Marburg entry inh -20%[46.1 µM], HCMV antiviral 35, VACV mCherry inh inactive[7.34 µM], FMDV inh 8% and VACV Venus inh -1%[7.34 µM].
For NC(=O)[C@@H]1CCCN1C(=O)c1cc(NC(=O)c2ccccc2)cc2ncn(C3CCCC3)c12 the results were VACV mCherry inh inactive, FMDV inh 12% and VACV Venus inh -14%.
Screening CC(C)(C)NC[C@H](O)c1cc(O)cc(O)c1 returned Marburg entry inh 21%.
`Nc1ccn(C2OC(CCl)C(O)C2O)c(=O)n1` (stereo not given) gave HCMV antiviral -61*, VACV mCherry inh inconclusive, FMDV inh -9% and VACV Venus inh inconclusive.
Cc1ccc(C)c(N2CCN(CCCNC(=O)CCC(=O)N3CCOc4ccc(Cl)cc43)CC2)c1 was read as HCMV antiviral -83*.
Screening Cc1nc2cc(NC(=O)C3CC34CCN(Cc3ccc(O)c(Cl)c3)CC4)ccc2s1 (stereo not given) returned VACV mCherry inh inactive, FMDV inh 6% and VACV Venus inh -12%.
COc1ccc(NC(=O)CSc2nc(-c3ccco3)cc(C(F)(F)F)n2)cc1Cl was read as LASV entry inh inconclusive, Marburg entry inh inconclusive, HCMV antiviral -69*, VACV mCherry inh -9%[7.34 µM], FMDV inh inconclusive and VACV Venus inh -11%[7.34 µM].
`COc1ccccc1-c1ccnc(-n2ncc(C(=O)NCc3cccc(C)n3)c2C)n1` gave VACV mCherry inh -12%, FMDV inh -8% and VACV Venus inh 6%.
Screening CC(C)COC(=O)N(C)c1ccc(C(O)(C(F)(F)F)C(F)(F)F)cc1 returned LASV entry inh 3.5µM*, Marburg entry inh 5%, HCMV antiviral 8, FMDV inh inconclusive and VACV Venus inh inconclusive.
`COc1cc(CNc2ccc(N3CCCCC3)cc2)ccc1OCC(=O)NC(C)(C)C` gave LASV entry inh inconclusive, Marburg entry inh inconclusive, HCMV antiviral -86*, VACV mCherry inh inconclusive, FMDV inh inconclusive and VACV Venus inh 15%.
`COc1cc2[nH]c(=S)nc(NC3CCCCCC3)c2cc1OC` gave LASV entry inh 6%, Marburg entry inh inconclusive, HCMV antiviral -74*, VACV mCherry inh inactive, FMDV inh inconclusive and VACV Venus inh 0%.
`C=CCNC(=O)c1ccc2c(=O)n(Cc3ccccc3OC)c(=S)[nH]c2c1` gave HCMV antiviral -30 and FMDV inh -24%.
